# Test results published in PubChem BioAssay (NCATS).
# Inconclusive results are not listed. A call without a number means that no potency is given here. The source made the active and inactive calls. Calls come from the whole dose curve; as a rule, active = well fitted cell-killing curve with a large enough effect; inconclusive = small, poorly fitted or top-dose-only effect, or effect the other way; inactive = flat fitted curve, though single readings scatter.
# Experiment: Identifying Small Molecule Inhibitors of Pancreatic Cancer Stem Cells (SN12C, Spheroid) (AID 1259360)
# Conditions: Potency: SN12C spheroid viability; series mostly up to 46.1 µM
# Excerpt: Progenitor-like cancer cells, often referred to as cancer stem cells (CSC), are believed to be the drivers of therapeutic resistance and rapid recurrence. CSCs are postulated to reside in specific niches characterized by low oxygen tension, limited nutrient supply, and high redox load. Selectively targeting CSC, alone or in combination with cytotoxic agents, as a means to produce durable remissions is an appealing concept. Modeling these cells in in vitro setting is an important step in finding new therapies and/or targets. Multiple reports highlight that forcing cells in culture into 3-dimensionaly architectures (spheroids) re-establishes key progenitor-like transcriptional signatures. Pancreatic cancer is among the diseases with the most dismal outlook which is driven, largely, by recurance following front-line therapies. […] In hopes of deriving new insight into the targeting of these pancreatic CSCs we examined three established pancreatic cancer cell lines in cytotoxicity assays versus a collection of approved and investigational drugs. Importantly, we screened these lines as traditional monolayer (2D) and spheroid (3D) formats to gain an appreciation of agents with differential activity.
# Multicellular tumor spheroids from Panc1, MiaPaCa-2, and the primary low-passage tissue culture line SB.06 were seeded in stem cell media (SCM) in nonadherent 6-well plates coated with hydrogel (Corning Life Sciences, Chelmsford, Mass) and pancreatic spheres generated for 14 days before screening. Cells were seeded into 1536-well solid-bottom white tissue culture treated Greiner Bio One Plates (789173-F) using a MultiDrop Combi (Thermofisher Scientific) dispenser and a small sterile cassette. One column was media alone to be used as a :"no cells" control. The plates were then covered with sterilized stainless steel gasketed lids from Kalypsys. After allowing cells to attach for 4 hours, 23 nL of test compound or control (negative control DMSO and positive control 9.2 uM Bortezomib-final) were added from a 1536-well polypropylene compound source plate to each well using a 1536 head pin tool from Kalypsys. Cells were then incubated for 48 hours at 37C, 95% relative humidity and 5% CO2. After 48 hours, plates were removed from the incubator and 3 uL of CellTiter-Glo (Promega) was added using an Aurora Flying Reagent Dispenser Bioraptor. Plates were incubated at room temperature for 10 minutes prior to reading the luminescence on the Viewlux (PerkinElmer). The relative luciferase units are used to calculate the percent activity using the activity of DMSO in the cells and no cells columns for normalization of no inhibition and full inhibition respectively.
# Potency is the fitted concentration of half-maximal effect.
row,Compound,Potency
1,CO[C@@H](C(=O)N1Cc2[nH]nc(NC(=O)c3ccc(N4CCN(C)CC4)cc3)c2C1)c1ccccc1,inactive
2,Clc1ccc(-c2nc3sccn3c2C=NOCc2ccc(Cl)c(Cl)c2)cc1,inactive
3,CC(C)[C@H](CO)Nc1nc(Nc2ccc(C(=O)O)c(Cl)c2)c2ncn(C(C)C)c2n1,inactive
4,CCOC(CN1C(=O)[C@](CC(=O)Nc2ccc(C)cc2)(NC(=O)Nc2ccc(C)cc2)c2ccccc21)OCC,18.7 µM (active)
5,CN1CCN(CCOc2cc(OC3CCOCC3)c3c(Nc4c(Cl)ccc5c4OCO5)ncnc3c2)CC1,18.7 µM (active)
6,O=C(Nc1cc(Cl)cc2c1[nH]c1cnccc12)c1cccnc1,inactive
7,COc1cc(N2CCC(N3CCN(C)CC3)CC2)ccc1Nc1ncc(Cl)c(Nc2ccccc2S(=O)(=O)C(C)C)n1,20.9 µM (active)
8,CN(C)Cc1ccc(-c2nc3cccc4c3n2CCNC4=O)cc1,inactive
9,CC(C)(C)C(=O)Oc1ccc2c(c1)nc(NC(=O)c1cccc([N+](=O)[O-])c1)n2CCCO,inactive
10,CC1=C(/C=C/C(C)=C/C=C/C(C)=C/C(=O)Nc2ccc(O)cc2)C(C)(C)CCC1,23.5 µM (active)
11,CC(C)(C(=O)NCC(F)(F)C(F)(F)F)C(=O)N[C@@H]1C(=O)Nc2ccccc2-c2ccccc21,inactive
12,CC(C)(C)COc1ccc(-n2cc(C(=O)O)cn2)cc1C#N,inactive
13,OC[C@H]1O[C@@H](n2cnc3c2NC=NC[C@@H]3O)C[C@H]1O,inactive
14,CC(C)(C)c1cc(C(=O)O)c(NC(=O)Nc2ccc3[nH]ncc3c2)s1,inactive
15,CO[C@H]1C=CC=C(C)C(=O)NC2=CC(=O)C(NCCN(C)C)=C(C[C@@H](C)C[C@H](OC)[C@@H](O)[C@@H](C)C=C(C)[C@@H]1OC(N)=O)C2=O,0.0059 µM (active)
16,O=C(O)c1ccc(-c2cc3cccnc3c(-c3ccc4nonc4c3)n2)cc1,inactive
17,COc1ccc(C2CC(c3ccccc3)=NN2c2ccc(S(N)(=O)=O)cc2)cc1 (stereo not given),inactive
18,CS(=O)c1ccc(-c2nc(-c3ccc(F)cc3)c(-c3ccncc3)[nH]2)cc1 (stereo not given),inactive
19,O=C1C(Cl)=C(NCCN2CCOCC2)C(=O)c2ncccc21,14.8 µM (active)
20,O=C(N[C@@H](c1ccccc1)[C@@H]1CCCCN1)c1cccc(C(F)(F)F)c1Cl,inactive
